Reference: PubChem BioAssay (NCATS)
Results filed as inconclusive are left out. Activity calls are given as the source filed them. Calls come from the whole dose curve; as a rule, active = well fitted inhibition curve with a large enough effect; inconclusive = small, poorly fitted or top-dose-only effect; inactive = flat fitted curve, though single readings scatter.

What was measured:
Assay in all cases: Cytotoxic Profiling of Annotated Libraries Using Quantitative High-Throughput Screening (AID 1296008); note: nearly all actives have a fitted effect of over 60% in size
Details in all cases: Five cell lines viability, CellTiter-Glo ATP luminescence, 48-72 h; max response: hits give low values
[1] = test system: CRL-7250
Procedure, shortened: (§1)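 Cytotoxicity was measured as CellTiter-Glo ATP luminescence, read after 10 min at room temperature. Compound treatment of the cells lasted 48 or 72 hr at 37 degrees Celsius in a qHTS format.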

[2] = test system: HEK293
Procedure, shortened: as §1

[3] = test system: HaCat
Procedure, shortened: as §1

[4] = test system: KB-3-1
Procedure, shortened: as §1

[5] = test system: NIH3T3
Procedure, shortened: as §1

Measured: max response
% is set by controls: 0 for no effect and ±100 for the full control effect.

COc1ccc([C@@]2(O)c3c(ccc4c3OC(C)(CCC=C(C)C)C=C4)NC(=O)[C@@H]2OC)cc1 (stereo not given in full)
inactive: [1] 4.89% | [2] -3.72% | [3] 1.02% | [4] 4.57% | [5] -14.3%

C/C=C/C(O)C1OC(=O)CC1Nc1ccc(C(=O)O)cc1 (stereo not given)
inactive: [1] 4.31% | [2] 4.45% | [3] -8.27% | [4] 8.51% | [5] 1.46%

C/C=C1\[C@H](O[C@@H]2O[C@H](CO)[C@@H](O)[C@H](O)[C@H]2O)OC=C(C(=O)OC)[C@H]1CC(=O)OC[C@H]1O[C@@H](OCCc2ccc(O)cc2)[C@H](O)[C@@H](O)[C@@H]1O
inactive: [1] -9.74% | [2] 0.429% | [3] -4.08% | [4] 1.44% | [5] -11.8%

C[C@@H]1O[C@@H](O[C@H]2[C@@H]3C=CO[C@@H](O[C@@H]4O[C@H](CO)[C@@H](O)[C@H](O)[C@H]4O)[C@@H]3[C@@]3(CO)O[C@@H]23)[C@H](OC(=O)/C=C/c2ccc(O)c(O)c2)[C@H](O)[C@H]1O
inactive: [1] | [2] -5.61% | [3] 1.24% | [4] 6.2% | [5] -3.69%

CC(C)(C)NC(=O)[C@@H](c1cccnc1)N(C(=O)c1ccco1)c1ccc(C(C)(C)C)cc1
inactive: [1] 4.34% | [2] -16.3% | [3] -16.4% | [4] | [5] 4.2%

COC1CC(OC2CCC3(C)C(=CCC4C3C(OC(C)=O)C(OC(=O)/C=C/c3ccccc3)C3(C)C(C(C)O)CCC43O)C2)OC(C)C1OC1CC(OC)C(OC2OC(C)C(OC3OC(CO)C(O)C(O)C3O)C(OC)C2O)C(C)O1 (stereo not given)
inactive: [1] 2.68% | [2] -2.45% | [3] 0.93% | [4] -1.59% | [5] 0.895%
